Experimental data as given in PubChem BioAssay (Tox21).
A number with no mark means an inactive call. Results filed as inconclusive are left out. Where a call stands in place of a potency, no number is given. Activity calls are given as the source filed them. Unless noted, the call rests on the fitted dose curve; in most records, active means well fitted curve in the direction sought with a large enough effect in the repeat runs; inconclusive means weak or mixed curves; inactive means no such curve, though single readings can be large; an effect the other way counts as inactive or inconclusive.

Columns and labels:
[1] = qHTS assay to identify small molecule agonists of the TGF-beta/Smad signaling pathway - cell viability counter screen (AID 1346829); further: top concentration of the series differs between compounds; nearly all actives have a fitted effect of over 45% in size
Outline: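 Tox21 qHTS format: SBE-bla HEK 293T cells treated with DMSO-dissolved compounds for 5 hr; CellTiter-Glo luminescence after 30 min at room temperature.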

[2] = qHTS assay to identify small molecule agonists of the TGF-beta/Smad signaling pathway (AID 1346859; active means well fitted activation curve with a large enough effect in the signal ratio in the repeat runs, not every such curve was filed as active; the % refers to the signal ratio; further: series mostly up to about 77 µM)
Outline: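 Screening used HEK 293T SBE-bla cells at 4,000/well. Test agents: 5 hr, 37 C. Detection: FRET substrate, 2 hr RT, then excitation 405 nm with emissions at 460 and 530 nm.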

[3] = molecular target: Thyrotropin-releasing hormone receptor (Homo sapiens) (UniProt P34981); test: qHTS assay to identify small molecule antagonists of the thyrotropin-releasing hormone receptor (TRHR) signaling pathway (AID 1346877; active means well fitted inhibition curve with a large enough effect in the repeat runs, not every such curve was filed as active; further: series mostly up to about 51 µM)
Outline: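 TRHR-expressing HEK293 cells were seeded, cultured 18 h at 37 °C, then loaded with calcium dye for 2 h. Compounds were pre-incubated 5 min at room temperature before 1 nM TRH (final) was added, and kinetic fluorescence was recorded for 3 min.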

[4] = molecular target: Thyrotropin-releasing hormone receptor (Homo sapiens) (UniProt P34981); test: qHTS assay to identify small molecule agonists of the thyrotropin-releasing hormone receptor (TRHR) signaling pathway (AID 1346891; calls by dose curve; further: series mostly up to about 58 µM)
Outline: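 Readout was intracellular calcium fluorescence in TRHR-Hek293 cells. Cells were incubated 18 h, dye-loaded 2 h at 37 °C, and treated with compound in agonist mode.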

[5] = Human pregnane X receptor (PXR) small molecule agonists, qHTS cell viability counter screen (AID 1346977); further: nearly all actives have a fitted effect of over 50% in size
Outline: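 In each well, the PXR reporter HepG2 line was checked for viability: CellTiter-Fluor reagent added 23hr post-dosing, fluorescence read after 1hr incubation at 37C.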

[6] = Caspase-3/7 induction in CHO-K1 cells by small molecules, qHTS cell viability counter screen (AID 1346979); further: nearly all actives have a fitted effect of over 35% in size; further: potency means the concentration at half of the fitted maximal effect
Outline: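 Following a 5hr settling period, CHO-K1 cells at 1,500 per well received DMSO-dissolved compounds. Cell viability was quantified 16hr later by CellTiter-Fluor fluorescence, measured after 1hr with reagent at 37C.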

[7] = Caspase-3/7 induction in CHO-K1 cells by small molecules, qHTS assay (AID 1346980); further: nearly all actives have a fitted effect of over 15% in size
Outline: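 Luminescent Caspase-Glo 3/7 read (30min, room temperature) quantified apoptosis induction. Cells were wild-type CHO-K1, treated with compound for 17hr at 37 C and 5% CO2.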

[8] = Caspase-3/7 induction in HepG2 cells by small molecules, qHTS cell viability counter screen (AID 1346981); further: nearly all actives have a fitted effect of over 30% in size; further: potency means the concentration at half of the fitted maximal effect
Outline: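 Wild-type HepG2 cells (2,000/well) were allowed to settle for 5 hr at 37 C, 5% CO2, then dosed with compounds in DMSO by pin transfer. After 16 hr at 37 C, CellTiter-Fluor was added and fluorescence read 1 hr later.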

[9] = molecular target: Nuclear receptor subfamily 1 group I member 2 (Homo sapiens) (UniProt O75469); test: Human pregnane X receptor (PXR) small molecule agonists, qHTS assay (AID 1346982); further: nearly all actives have a fitted effect of over 35% in size
Outline: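 PXR-Luc HepG2 cells (CYP3A4 promoter-driven luciferase) were seeded in medium with 5% charcoal-stripped FBS, left 5 hr at 37 C, then exposed to compounds in DMSO for 24 hr. Luminescence was read after ONE-Glo addition.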

[10] = molecular target: Cytochrome P450 2D6 (Homo sapiens) (UniProt P10635); test: Cytochrome P450 Family 2 Subfamily D Member 6 (CYP2D6) small molecule antagonists: luciferase reporter qHTS assay (AID 1671196); further: nearly all actives have a fitted effect of over 50% in size; further: potency means the concentration at half of the fitted maximal effect
Outline: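 CYP2D6 enzyme–substrate mix was held with compound for 10 min at room temperature, then NADPH regeneration solution was added and the reaction ran 1 h at room temperature. Luciferin product was detected by luminescence after 20 min with detection reagent.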

[11] = molecular target: Cytochrome P450 2C19 (Homo sapiens) (UniProt P33261); test: Cytochrome P450 Family 2 Subfamily C Member 19 (CYP2C19) small molecule antagonists: luciferase reporter qHTS assay (AID 1671197); further: nearly all actives have a fitted effect of over 65% in size; further: potency means the concentration at half of the fitted maximal effect
Outline: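 Relative luminescence units recorded 20 min after the detection reagent stopped a 1 h, 37C CYP2C19 reaction on proluciferin substrate, which was started by NADPH regeneration following 10 min room-temperature compound preincubation; ketoconazole positive control.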

[12] = molecular target: Cytochrome P450 2C9 (Homo sapiens) (UniProt P11712); test: Cytochrome P450 Family 2 Subfamily C Member 9 (CYP2C9) small molecule antagonists: luciferase reporter qHTS assay (AID 1671198); further: nearly all actives have a fitted effect of over 50% in size; further: potency means the concentration at half of the fitted maximal effect
Outline: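 Enzyme-substrate mix preincubated with compound 10 min at room temperature; reaction started with NADPH regeneration solution, 1 h 37C. Luminescent luciferin product read after 20 min detection reagent.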

[13] = molecular target: Cytochrome P450 3A4 (Homo sapiens) (UniProt P08684); test: Cytochrome P450 Family 3 Subfamily A Member 4 (CYP3A4) small molecule antagonists: luciferase reporter qHTS assay (AID 1671201); further: nearly all actives have a fitted effect of over 50% in size; further: potency means the concentration at half of the fitted maximal effect
Outline: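 CYP3A4 activity was followed with a P450-Glo proluciferin substrate. Test compounds in DMSO were preincubated 10 min; NADPH regeneration then ran 1 h, and light output was read 20 min after detection reagent.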

[14] = Caspase-3/7 induction in HepG2 cells by small molecules, qHTS assay (AID 1346978); further: nearly all actives have a fitted effect of over 15% in size
Outline: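 Caspase-3/7 induction was measured by Caspase-Glo 3/7 luminescence (30 min, room temperature) after a 17 hr compound exposure of wild-type HepG2 cells seeded at 2,000 per well and pre-incubated 5 hr.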

[15] = molecular target: Cytochrome P450 1A2 (Homo sapiens) (UniProt P05177); test: Cytochrome P450 Family 1 Subfamily A Member 2 (CYP1A2) small molecule antagonists: luciferase reporter qHTS assay (AID 1671199); further: nearly all actives have a fitted effect of over 50% in size; further: potency means the concentration at half of the fitted maximal effect
Outline: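 Human CYP1A2 activity measured with a P450-Glo proluciferin substrate; compounds in DMSO preincubated 10 min at room temperature with enzyme-substrate mix, then NADPH regeneration system added for 1 h. Luciferin detection reagent, 20 min, luminescence read.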

[16] = molecular target: Voltage-gated inwardly rectifying potassium channel KCNH2 (Homo sapiens) (UniProt Q12809); test: Human Ether-a-go-go-Related Gene (hERG) channel small molecule antagonists: fluorescence cell-based qHTS assay (AID 1671200)
Outline: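 In this thallium-flux screen, overnight-cultured U2OS cells bearing the channel are dye-loaded in darkness for an hour, rested 10 min at room temperature, and then monitored kinetically at 480/540 nm for two minutes post-stimulus.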

[17] = molecular target: Nuclear receptor subfamily 1 group I member 2 (Rattus norvegicus) (UniProt Q9R1A7); test: Rat pregnane X receptor (rPXR) activation by small molecules, qHTS assay (AID 1346983); conditions: rPXR luciferase reporter cells, One-Glo luminescence, 24 h; max activation: active compounds read high; further: nearly all actives have a fitted effect of over 20% in size; further: potency means the concentration at half of the fitted maximal effect
Outline: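 Luminescent readout (One-Glo luciferase, 30 min room temperature) followed 24 hr compound treatment at 37 C of rPXR cells plated 2,000 per well and preincubated 5hr; qHTS format with compounds delivered in DMSO.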

[18] = molecular target: Nuclear receptor subfamily 1 group I member 2 (Homo sapiens) (UniProt O75469); test: CYP3A4 induction through human pregnane X receptor (PXR) by small molecules, qHTS assay (AID 1346984); further: nearly all actives have a fitted effect of over 40% in size
Outline: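 DPX-2 cells (HepG2 co-transfected with PXR and CYP3A4 promoter-luciferase) treated with compounds 24 h at 37C; luciferin-IPA CYP3A4 substrate 3uM final added for 3 h, then One-Glo; luminescence read. qHTS format.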

Sequence of Nuclear receptor subfamily 1 group I member 2 (Homo sapiens) (O75469 whole entry, looked up): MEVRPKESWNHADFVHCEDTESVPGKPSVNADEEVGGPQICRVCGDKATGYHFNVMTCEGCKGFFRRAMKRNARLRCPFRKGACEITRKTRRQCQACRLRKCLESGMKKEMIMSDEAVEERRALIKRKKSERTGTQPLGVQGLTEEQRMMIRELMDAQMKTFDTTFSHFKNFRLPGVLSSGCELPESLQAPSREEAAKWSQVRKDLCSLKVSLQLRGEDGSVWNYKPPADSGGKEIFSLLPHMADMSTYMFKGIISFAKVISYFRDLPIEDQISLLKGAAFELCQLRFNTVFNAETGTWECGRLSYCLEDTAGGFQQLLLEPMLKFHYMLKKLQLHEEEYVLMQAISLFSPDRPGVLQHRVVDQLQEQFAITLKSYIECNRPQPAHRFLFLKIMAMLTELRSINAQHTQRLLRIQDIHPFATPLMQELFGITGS
Sequence of Cytochrome P450 3A4 (Homo sapiens) (P08684 whole entry, looked up): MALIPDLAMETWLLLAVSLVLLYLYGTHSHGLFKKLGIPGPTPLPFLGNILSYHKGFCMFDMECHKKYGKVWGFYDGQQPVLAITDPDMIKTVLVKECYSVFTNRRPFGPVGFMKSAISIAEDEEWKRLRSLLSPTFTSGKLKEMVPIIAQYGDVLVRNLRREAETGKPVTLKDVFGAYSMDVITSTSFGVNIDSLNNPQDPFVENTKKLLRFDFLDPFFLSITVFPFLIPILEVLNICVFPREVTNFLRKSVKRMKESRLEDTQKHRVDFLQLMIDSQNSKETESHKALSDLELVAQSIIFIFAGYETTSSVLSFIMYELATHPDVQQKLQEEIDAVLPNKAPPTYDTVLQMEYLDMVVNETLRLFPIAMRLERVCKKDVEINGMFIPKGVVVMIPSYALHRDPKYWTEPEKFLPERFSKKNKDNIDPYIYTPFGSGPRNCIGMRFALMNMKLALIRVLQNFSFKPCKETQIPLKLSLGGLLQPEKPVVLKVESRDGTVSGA
Sequence of Cytochrome P450 2C9 (Homo sapiens) (P11712 whole entry, looked up): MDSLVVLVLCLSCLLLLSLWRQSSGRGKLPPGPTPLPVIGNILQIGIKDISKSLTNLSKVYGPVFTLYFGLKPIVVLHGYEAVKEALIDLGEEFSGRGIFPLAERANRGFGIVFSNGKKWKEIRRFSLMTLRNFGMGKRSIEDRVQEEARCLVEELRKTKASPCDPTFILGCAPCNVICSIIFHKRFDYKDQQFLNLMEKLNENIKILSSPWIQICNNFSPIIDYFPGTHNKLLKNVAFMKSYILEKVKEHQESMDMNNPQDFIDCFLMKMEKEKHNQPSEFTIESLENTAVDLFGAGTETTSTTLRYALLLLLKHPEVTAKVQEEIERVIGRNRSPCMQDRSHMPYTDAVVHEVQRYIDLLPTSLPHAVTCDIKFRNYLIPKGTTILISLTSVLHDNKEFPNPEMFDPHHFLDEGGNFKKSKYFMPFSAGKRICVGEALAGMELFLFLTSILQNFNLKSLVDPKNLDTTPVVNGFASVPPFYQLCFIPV
Sequence of Voltage-gated inwardly rectifying potassium channel KCNH2 (Homo sapiens) (Q12809 whole entry, looked up): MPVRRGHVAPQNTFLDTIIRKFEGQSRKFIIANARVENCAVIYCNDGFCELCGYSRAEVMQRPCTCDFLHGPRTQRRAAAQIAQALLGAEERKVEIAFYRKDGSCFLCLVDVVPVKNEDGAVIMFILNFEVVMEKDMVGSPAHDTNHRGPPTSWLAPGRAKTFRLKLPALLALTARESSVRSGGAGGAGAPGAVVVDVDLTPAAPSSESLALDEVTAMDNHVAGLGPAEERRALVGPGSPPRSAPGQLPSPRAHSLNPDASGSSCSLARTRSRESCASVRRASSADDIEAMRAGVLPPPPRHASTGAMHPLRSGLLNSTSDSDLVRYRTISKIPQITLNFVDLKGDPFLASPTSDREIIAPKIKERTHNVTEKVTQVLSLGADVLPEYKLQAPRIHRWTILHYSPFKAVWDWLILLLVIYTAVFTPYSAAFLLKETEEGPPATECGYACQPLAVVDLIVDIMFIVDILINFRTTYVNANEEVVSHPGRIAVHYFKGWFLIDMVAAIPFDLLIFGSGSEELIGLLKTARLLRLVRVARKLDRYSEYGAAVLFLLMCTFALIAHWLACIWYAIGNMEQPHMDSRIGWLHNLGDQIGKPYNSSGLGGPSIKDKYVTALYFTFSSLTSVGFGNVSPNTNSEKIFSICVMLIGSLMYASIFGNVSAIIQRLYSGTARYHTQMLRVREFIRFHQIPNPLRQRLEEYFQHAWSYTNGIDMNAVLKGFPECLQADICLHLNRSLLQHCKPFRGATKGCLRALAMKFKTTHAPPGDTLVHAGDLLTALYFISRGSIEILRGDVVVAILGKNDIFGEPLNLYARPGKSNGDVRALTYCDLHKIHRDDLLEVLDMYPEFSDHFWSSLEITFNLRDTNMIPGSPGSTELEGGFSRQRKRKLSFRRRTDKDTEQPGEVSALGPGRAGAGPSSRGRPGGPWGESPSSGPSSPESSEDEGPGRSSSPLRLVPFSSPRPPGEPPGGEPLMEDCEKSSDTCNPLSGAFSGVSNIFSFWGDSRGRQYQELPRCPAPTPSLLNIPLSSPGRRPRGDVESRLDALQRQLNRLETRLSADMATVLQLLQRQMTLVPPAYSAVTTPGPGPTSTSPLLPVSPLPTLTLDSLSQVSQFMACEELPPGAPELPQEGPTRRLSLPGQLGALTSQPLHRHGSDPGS
Sequence of Cytochrome P450 2D6 (Homo sapiens) (P10635 whole entry, looked up): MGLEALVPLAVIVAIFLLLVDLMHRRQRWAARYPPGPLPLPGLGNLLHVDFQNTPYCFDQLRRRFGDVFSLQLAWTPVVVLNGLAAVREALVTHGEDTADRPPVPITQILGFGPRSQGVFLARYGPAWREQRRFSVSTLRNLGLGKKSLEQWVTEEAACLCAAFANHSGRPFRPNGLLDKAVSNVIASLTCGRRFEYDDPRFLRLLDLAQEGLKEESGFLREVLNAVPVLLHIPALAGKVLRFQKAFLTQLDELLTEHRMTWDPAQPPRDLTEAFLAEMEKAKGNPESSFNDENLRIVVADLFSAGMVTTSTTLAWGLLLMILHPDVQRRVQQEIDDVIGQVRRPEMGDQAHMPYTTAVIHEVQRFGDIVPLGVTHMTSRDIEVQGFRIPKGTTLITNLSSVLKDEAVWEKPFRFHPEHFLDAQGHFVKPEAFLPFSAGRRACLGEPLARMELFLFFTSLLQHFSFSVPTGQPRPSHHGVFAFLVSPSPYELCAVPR
Sequence of Cytochrome P450 1A2 (Homo sapiens) (P05177 whole entry, looked up): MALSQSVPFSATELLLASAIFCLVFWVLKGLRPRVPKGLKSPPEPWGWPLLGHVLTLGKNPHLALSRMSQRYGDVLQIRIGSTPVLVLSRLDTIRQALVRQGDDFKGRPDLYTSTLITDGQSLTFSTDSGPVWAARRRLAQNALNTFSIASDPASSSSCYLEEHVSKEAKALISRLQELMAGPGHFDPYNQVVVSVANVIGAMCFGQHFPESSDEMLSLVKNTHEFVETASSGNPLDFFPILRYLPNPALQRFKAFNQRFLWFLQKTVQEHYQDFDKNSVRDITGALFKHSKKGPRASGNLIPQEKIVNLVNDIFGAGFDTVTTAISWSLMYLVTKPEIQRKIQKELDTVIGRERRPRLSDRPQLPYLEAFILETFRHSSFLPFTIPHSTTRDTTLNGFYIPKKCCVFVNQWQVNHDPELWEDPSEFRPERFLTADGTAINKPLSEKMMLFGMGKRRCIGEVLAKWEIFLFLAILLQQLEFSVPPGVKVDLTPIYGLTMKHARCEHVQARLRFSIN
Sequence of Thyrotropin-releasing hormone receptor (Homo sapiens) (P34981 whole entry, looked up): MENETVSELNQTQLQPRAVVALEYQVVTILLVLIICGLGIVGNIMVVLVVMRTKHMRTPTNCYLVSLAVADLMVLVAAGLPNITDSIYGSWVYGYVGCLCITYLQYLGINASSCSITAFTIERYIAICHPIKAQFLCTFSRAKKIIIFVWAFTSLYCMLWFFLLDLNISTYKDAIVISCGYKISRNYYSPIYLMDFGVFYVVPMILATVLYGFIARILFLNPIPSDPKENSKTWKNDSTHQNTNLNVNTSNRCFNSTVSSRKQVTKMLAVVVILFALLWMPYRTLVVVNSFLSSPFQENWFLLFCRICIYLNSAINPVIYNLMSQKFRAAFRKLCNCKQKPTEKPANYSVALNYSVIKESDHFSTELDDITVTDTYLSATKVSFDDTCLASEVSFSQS
Sequence of Cytochrome P450 2C19 (Homo sapiens) (P33261 whole entry, looked up): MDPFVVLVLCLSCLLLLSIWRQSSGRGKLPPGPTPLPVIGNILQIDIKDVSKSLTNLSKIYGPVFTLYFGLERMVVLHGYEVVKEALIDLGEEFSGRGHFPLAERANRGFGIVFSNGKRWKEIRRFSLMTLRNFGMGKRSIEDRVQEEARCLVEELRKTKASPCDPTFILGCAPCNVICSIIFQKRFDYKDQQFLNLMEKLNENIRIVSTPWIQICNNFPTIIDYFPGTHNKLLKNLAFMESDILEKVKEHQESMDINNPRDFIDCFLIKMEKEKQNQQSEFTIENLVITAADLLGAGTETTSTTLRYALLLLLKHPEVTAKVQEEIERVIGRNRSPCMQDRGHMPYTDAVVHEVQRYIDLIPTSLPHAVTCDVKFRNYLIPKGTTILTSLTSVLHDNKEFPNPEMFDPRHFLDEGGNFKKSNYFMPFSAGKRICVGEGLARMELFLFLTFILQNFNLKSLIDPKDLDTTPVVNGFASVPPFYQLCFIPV
Sequence of Nuclear receptor subfamily 1 group I member 2 (Rattus norvegicus) (Q9R1A7 whole entry, looked up): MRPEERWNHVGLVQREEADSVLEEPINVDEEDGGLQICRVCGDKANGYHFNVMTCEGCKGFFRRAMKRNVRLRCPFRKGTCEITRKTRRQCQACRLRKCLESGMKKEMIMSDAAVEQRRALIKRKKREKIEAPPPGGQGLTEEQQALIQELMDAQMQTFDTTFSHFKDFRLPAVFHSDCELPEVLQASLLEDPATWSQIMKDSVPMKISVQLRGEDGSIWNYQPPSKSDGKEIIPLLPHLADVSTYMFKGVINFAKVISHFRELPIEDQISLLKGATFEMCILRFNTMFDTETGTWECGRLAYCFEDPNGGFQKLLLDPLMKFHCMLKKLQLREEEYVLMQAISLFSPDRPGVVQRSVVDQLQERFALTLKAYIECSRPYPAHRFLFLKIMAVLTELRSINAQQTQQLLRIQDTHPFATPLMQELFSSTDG

| Structure (SMILES) | outcome [1] | outcome [2] | outcome [3] | outcome [4] | Potency [5] | Potency [6] | outcome [7] | Potency [8] | Potency [9] | Potency [10] | Potency [11] | Potency [12] | Potency [13] | outcome [14] | Potency [15] | Potency [16] | max activation [17] | outcome [18] | Potency [17] |
| --- | --- | --- | --- | --- | --- | --- | --- | --- | --- | --- | --- | --- | --- | --- | --- | --- | --- | --- | --- |
| C[Si]1(C)N[Si](C)(C)N[Si](C)(C)N1 | inactive | inactive | inactive | inactive | inactive | inactive | inactive | inactive | inactive | inactive | 50.2 µM (active) | 63.3 µM (active) | 6.33 µM (active) | – | – | – | – | – | – |
| CCCCCCCC[Si](OCC)(OCC)OCC | inactive | inactive | inactive | inactive | inactive | – | inactive | – | inactive | inactive | inactive | inactive | inactive | inactive | inactive | inactive | – | – | – |
| O=C(COCCOCCOCC(=O)Nc1c(I)cc(I)c(C(=O)O)c1I)Nc1c(I)cc(I)c(C(=O)O)c1I | inactive | inactive | inactive | inactive | inactive | inactive | inactive | – | inactive | – | 34.7 µM (active) | inactive | inactive | – | inactive | inactive | – | – | – |
| Nc1ccc(S(=O)(=O)NC(=O)c2ccccc2)cc1 | inactive | inactive | inactive | inactive | inactive | inactive | inactive | – | inactive | – | inactive | – | inactive | – | inactive | inactive | -3.91% | inactive | – |
| CCCCC(=O)N(C)C | inactive | inactive | inactive | inactive | inactive | – | inactive | inactive | inactive | inactive | – | inactive | inactive | inactive | inactive | inactive | – | – | – |
| C[C@@H]1C[C@H]2[C@@H]3C[C@H](F)C4=CC(=O)C=C[C@]4(C)[C@@]3(F)[C@@H](O)C[C@]2(C)[C@@]1(O)C(=O)CO | inactive | inactive | inactive | inactive | inactive | – | inactive | inactive | – | – | – | – | – | inactive | – | – | – | – | 1.41 µM (active) |
| NC(=O)NNC(N)=O | inactive | inactive | inactive | inactive | – | inactive | inactive | inactive | inactive | inactive | inactive | 79.6 µM (active) | inactive | inactive | – | inactive | – | – | – |
| NS(=O)(=O)c1ccccc1OC(F)(F)F | inactive | inactive | inactive | inactive | – | inactive | inactive | inactive | inactive | – | – | inactive | inactive | inactive | – | inactive | – | – | – |
| CC(=O)c1ccc(OCC(=O)N2CCCCC2)cc1 | inactive | inactive | inactive | inactive | – | inactive | inactive | inactive | – | inactive | – | inactive | – | inactive | inactive | inactive | – | – | – |
| COc1cc([N+](=O)[O-])ccc1N | inactive | inactive | inactive | inactive | – | 54.5 µM (active) | inactive | 54.5 µM (active) | inactive | – | inactive | inactive | – | inactive | 22.4 µM (active) | inactive | – | – | – |
| Cc1nc2n(c(=O)c1CCN1CCC(C(=O)c3ccc(F)cc3)CC1)CCS2 | inactive | inactive | inactive | inactive | – | inactive | inactive | – | inactive | 0.49 µM (active) | – | – | – | inactive | – | – | – | – | – |
| CC(=O)OC[C@H]1O[C@@H](OC(C)=O)[C@H](OC(C)=O)[C@@H]1OC(C)=O | inactive | inactive | inactive | inactive | – | inactive | inactive | inactive | inactive | inactive | inactive | inactive | inactive | inactive | inactive | inactive | – | – | – |
| Nc1cc(S(=O)(=O)O)ccc1S(=O)(=O)O | inactive | inactive | inactive | inactive | – | inactive | inactive | inactive | inactive | inactive | inactive | inactive | inactive | inactive | inactive | inactive | – | – | – |
